This is an account of results in PubChem BioAssay (NCATS).

The target of assay [1] is Glucagon-like peptide 1 receptor (Homo sapiens) (UniProt P43220). As to the kind of experiment: qHTS of GLP-1 Receptor Agonists: LOPAC Validation (AID 624148).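 Also: 0% is about no effect; higher luminescence signal means agonism.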 A digest of the protocol:
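HEK293 cells stably co-expressing GLP-1R and a cAMP-responsive luciferase reporter, plated 12 hours before compound, then incubated 4-6 hr at 37 deg C. Luminescence read 12 min after detection reagent.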
On the technique in general: qHTS replaces the single test concentration by a dilution series.

A short description of assay [2]: qHTS of Nrf2 Activators: LOPAC Validation (AID 624149). Also: 0% is about no effect. A digest of the protocol: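 AREc32_Fluc cells, 1000/well in OPTI-MEM with 5% FBS, grown overnight, then exposed to compounds for 24 hr at 37 deg C, 5% CO2. ARE-driven firefly luciferase read by Steady-Glo luminescence after 30 min at RT.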
The nature of assay [3]: HTS Assay for Allosteric Antagonists of the Human D2 Dopamine Receptor: Hit Validation in HTRF (AID 624455).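 Also: stable D1 dopamine receptor cell line scored for blocking the D1 response; % is scaled to controls: 0 for no effect and ±100 for the full control effect.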 Summed up: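 Hit validation in cells stably expressing the D1 dopamine receptor, run in HTRF format. Compounds were tested for their ability to inhibit the D1-mediated response.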
Background: In TR-FRET formats the signal depends on donor and acceptor labels being close together.

The nature of assay [4]: qHTS assay for small molecule activators of the p53 signaling pathway (AID 651743; active = well fitted activation curve with a large enough effect in the signal ratio, not every such curve was filed as active; the % refers to the signal ratio; also: % of control where 0% means no effect). The conditions noted are these: HCT-116 p53RE-bla, beta-lactamase FRET ratio, 16 h; activation: stronger effect = higher value. A digest of the protocol:
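p53RE-bla HCT-116 cells carrying a beta-lactamase reporter under p53 response elements were exposed to compounds for 16 hours at 37 C. Reporter activity read as fluorescence after 2 hours at room temperature with LiveBLAzer B/G FRET substrate.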

A short description of assay [5]: qHTS assay for small molecule activators of the nuclear factor-kappa B (NF-kB) signaling pathway (AID 651749; active = well fitted activation curve with a large enough effect in the signal ratio; the % refers to the signal ratio; also: % of control where 0% means no effect). The conditions noted are these: NF-kB-bla ME-180 cells, beta-lactamase FRET ratio, 16 h; stronger effect = higher value. Summed up: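 NF-kB-bla ME-180 cells carrying a beta-lactamase reporter under an NF-kB response element, 2,000 cells/well, exposed to compound for 16 hr at 37C; FRET-based beta-lactamase fluorescence read-out of pathway activation.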

Assay [6] is described as follows: qHTS assay for environmental chemicals that activate the Aryl hydrocarbon Receptor (AhR) signaling pathway (AID 651777). Also: % of control where 0% means no effect; nearly all actives have a fitted effect of over 15% in size. To be noted: 1A2-DRE human hepatoma cells, luciferase, 24 h; activation: stronger effect = higher value. A digest of the protocol:
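Quantitative HTS in stably transfected human liver-derived cells whose luciferase gene sits downstream of the CYP1A2 promoter and dioxin response element. After 24 hr exposure at 37 C, One-Glo luminescence was measured.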

The target of assay [7] is Peroxisome proliferator-activated receptor alpha (Homo sapiens) (UniProt Q07869). As to the kind of experiment: qHTS assay for small molecule agonists of the peroxisome proliferator-activated receptor alpha (PPARalpha) signaling pathway (AID 651778). Also: % of control where 0% means no effect. To be noted: PathHunter PPARalpha complementation, chemiluminescence, 6 h; max response: stronger effect = higher value. Summed up:
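Enzyme-fragment complementation assay in which ligand-bound PPARalpha translocates and forms an active enzyme that generates chemiluminescence. Cells were plated overnight, exposed to compound for 6 hr at 37 C, and then given detection reagent for 60 min at room temperature.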

Assay [8] deals with Tumor susceptibility gene 101 protein (Homo sapiens) (UniProt Q99816). As to the kind of experiment: qHTS Assay for Iinhibitors of HIV-1 Budding by Blocking the Interaction of PTAP/TSG101: Hit Validation (AID 651600). Also: potency is read from the fitted curve at half-maximal effect; nearly all actives have a fitted effect of over 70% in size. To be noted: PTAP peptide/TSG101 UEV interaction, biochemical assay. Summed up:
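Measuring PTAP–Tsg101 interaction by FP: protein at 10 uM and fluorescent peptide at 50 nM (final), buffer 10 mM HEPES pH 7.5 with 0.15 M NaCl, 3 mM EDTA, 0.1 mM TCEP, 0.01% Tween 20; 20 min incubation, r.t.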

Assay [9] in a line: qHTS assay for small molecule agonists of the antioxidant response element (ARE) signaling pathway (AID 651741; active = well fitted activation curve with a large enough effect in the signal ratio; the % refers to the signal ratio; also: potency is read from the fitted curve at half-maximal effect). A digest of the protocol:
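CellSensor ARE-bla HepG2 cells (2,000/well) carrying ARE-driven beta-lactamase, exposed 16 h at 37 C. LiveBLAzer B/G FRET substrate added for 2 h at room temperature; fluorescence intensity read.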

A short description of assay [10]: qHTS Assay for Identification of Small Molecule Agonists for NFkB Signaling Pathway. (AID 624478). Also: 0% is about no effect. A digest of the protocol: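 NFkB-bla ME-180 cells carry a beta-lactamase reporter. They received compound plus TNF alpha at 10 pM final (its EC50) for 5 h at 37 C. Reporter activity was read as 460/530 nm emission ratio after 2 h LiveBLAzer substrate loading.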
Assay [11] is described as follows: qHTS Assay for Identification of Small Molecule Antagonists for NFkB Signaling Pathway. (AID 624479; calls by dose curve;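 also: pathway stimulated with TNF alpha; potency is read from the fitted curve at half-maximal effect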).
Assay [12] in a line: Cell Proliferation Assay against the TMD8 Cell Line (AID 651645).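 Also: cells exposed to compound for 48 h before reading.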 The conditions noted are these: TMD8 DLBCL cell line proliferation/viability; at 46.1 µM (top of the series) unless noted. A digest of the protocol: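 Cell viability of the ABC DLBCL line TMD8 is measured by CellTiter-Glo luminescence following a 48-hour incubation with compound. Percent activity uses DMSO as 100% and 9.2 uM bortezomib (final) as 0%.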

Assay [13] is described as follows: Cell Proliferation Assay against the HBL1 Cell Line (AID 651646).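 Also: cells exposed to compound for 48 h before reading.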 The conditions noted are these: HBL1 DLBCL cells; at 46.1 µM (top of the series) unless noted. Summed up:
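HBL1 ABC DLBCL cells, 500/well in RPMI with 5% FBS, treated for 48 h at 37C. Viability read by CellTiter-Glo luminescence, normalized to DMSO as 100% and 9.2 uM bortezomib as 0%.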

Assay [14] in a line: Cell Proliferation Assay against the TMD8 Cell Line (Caspase readout at 8 hrs) (AID 651713). Also: potency is read from the fitted curve at half-maximal effect. A digest of the protocol: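 TMD8 cells in RPMI plus 5% FBS were treated with compound for 8 h at 37C. Caspase 3/7 activation was read by Caspase-Glo luminescence. Percent activity was scaled from DMSO (0%) to 9.2 uM bortezomib final (100%).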
Assay [15] in a line: qHTS assay for small molecule disruptors of the mitochondrial membrane potential - 1 hr assay (AID 651754; calls by dose curve; also: nearly all actives have a fitted effect of over 35% in size; also: potency is read from the fitted curve at half-maximal effect). A digest of the protocol:
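HepG2 cells, attached overnight, were exposed to compound for 1 hr at 37C, then stained 30 min with a potentiometric dye. Ratio of red aggregate (590nm) to green monomer (535nm) fluorescence reports membrane potential; collapse shifts signal toward green.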

The nature of assay [16]: qHTS assay for small molecule disruptors of the mitochondrial membrane potential - 5 hr assay (AID 651755; calls by dose curve; also: nearly all actives have a fitted effect of over 40% in size; also: potency is read from the fitted curve at half-maximal effect). Summed up:
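HepG2 cells (2,000/well), attached overnight, exposed to compound 5 hr at 37C, then Mito-MPS dye 30 min. Fluorescence read for monomers (490/535 nm) and aggregates (540/590 nm).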

In assay [17] the target is Tumor necrosis factor (Homo sapiens) (UniProt P01375). As to the kind of experiment: qHTS assay to identify small molecules that stimulate Tumor Necrosis Factor-alpha (TNF-alpha) secretion (AID 651757; active = well fitted curve in the direction sought with a large enough effect in the signal ratio; the % refers to the signal ratio; also: 0% is about no effect). Summed up: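 THP-1 cells (3000/well) exposed to compounds 17 hrs at 37 C. Secreted TNF-alpha detected by HTRF with cryptate- and XL665-labeled anti-TNF-alpha antibodies after 3 hr at room temperature.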

Assay [18] is described as follows: Cytotoxicity counterscreen for NFkB agonists and antagonists (AID 624476; also: % is scaled to controls: 0 for no effect and ±100 for the full control effect). (In general: The purpose of a counterscreen is to sort out artefacts and off-target activity.)

Where “and” joins values, the source holds several entries; their conditions need not be identical. Identical values can stand only once. Records with an inconclusive call do not appear. Calls of active or inactive are those of the source. Unless noted, calls follow the shape of the dose curve; as a rule, active = well fitted curve in the direction sought with a large enough effect; inconclusive = small, poorly fitted or top-dose-only effect, or another doubt; inactive = no such curve, though single readings can be large; an effect the other way counts as inactive or inconclusive.

Chain of Peroxisome proliferator-activated receptor alpha (Homo sapiens) (Q07869 whole entry, looked up, the tested form may be a part): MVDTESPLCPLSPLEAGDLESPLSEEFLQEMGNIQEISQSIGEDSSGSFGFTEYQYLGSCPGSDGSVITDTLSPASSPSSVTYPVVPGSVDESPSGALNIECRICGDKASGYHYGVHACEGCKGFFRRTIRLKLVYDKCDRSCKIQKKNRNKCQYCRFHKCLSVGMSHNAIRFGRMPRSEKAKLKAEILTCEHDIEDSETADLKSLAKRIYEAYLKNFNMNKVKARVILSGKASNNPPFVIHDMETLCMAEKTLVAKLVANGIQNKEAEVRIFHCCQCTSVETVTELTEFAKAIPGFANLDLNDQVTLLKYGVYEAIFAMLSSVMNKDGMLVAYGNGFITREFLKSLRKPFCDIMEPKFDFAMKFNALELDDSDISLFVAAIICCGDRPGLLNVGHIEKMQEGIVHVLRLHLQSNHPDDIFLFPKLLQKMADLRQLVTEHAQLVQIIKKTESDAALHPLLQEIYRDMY
Chain of Glucagon-like peptide 1 receptor (Homo sapiens) (P43220 whole entry, looked up): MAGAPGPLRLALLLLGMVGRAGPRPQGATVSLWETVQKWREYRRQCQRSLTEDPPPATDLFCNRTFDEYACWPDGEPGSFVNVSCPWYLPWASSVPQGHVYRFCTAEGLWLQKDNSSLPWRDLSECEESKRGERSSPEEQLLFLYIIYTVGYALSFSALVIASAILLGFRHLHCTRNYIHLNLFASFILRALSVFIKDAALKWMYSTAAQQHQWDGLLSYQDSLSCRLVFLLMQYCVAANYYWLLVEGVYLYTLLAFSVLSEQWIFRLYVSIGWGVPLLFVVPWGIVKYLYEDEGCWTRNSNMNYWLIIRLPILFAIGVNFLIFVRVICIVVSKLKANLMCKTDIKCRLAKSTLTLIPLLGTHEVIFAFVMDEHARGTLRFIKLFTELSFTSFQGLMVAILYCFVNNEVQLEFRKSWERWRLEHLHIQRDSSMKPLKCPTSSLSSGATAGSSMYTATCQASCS
Chain of Tumor necrosis factor (Homo sapiens) (P01375 whole entry, looked up): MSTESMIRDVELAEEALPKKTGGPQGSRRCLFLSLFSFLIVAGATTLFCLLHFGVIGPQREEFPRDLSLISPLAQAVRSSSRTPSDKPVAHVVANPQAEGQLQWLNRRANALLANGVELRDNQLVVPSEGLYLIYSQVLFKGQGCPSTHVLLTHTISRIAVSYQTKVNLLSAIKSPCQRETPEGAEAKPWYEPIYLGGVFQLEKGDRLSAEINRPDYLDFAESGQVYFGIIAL
Chain of Tumor susceptibility gene 101 protein (Homo sapiens) (Q99816 whole entry, looked up): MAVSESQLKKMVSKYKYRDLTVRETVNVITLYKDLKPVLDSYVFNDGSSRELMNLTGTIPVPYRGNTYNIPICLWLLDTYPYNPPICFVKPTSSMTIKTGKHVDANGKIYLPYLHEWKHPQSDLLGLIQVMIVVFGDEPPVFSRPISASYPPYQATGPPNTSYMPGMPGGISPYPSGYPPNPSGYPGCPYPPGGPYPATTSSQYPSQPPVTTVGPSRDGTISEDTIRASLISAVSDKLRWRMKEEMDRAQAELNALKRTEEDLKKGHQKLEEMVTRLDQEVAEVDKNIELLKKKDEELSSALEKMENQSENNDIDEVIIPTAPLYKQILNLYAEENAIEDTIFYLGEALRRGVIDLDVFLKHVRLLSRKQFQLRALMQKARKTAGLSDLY

As for `C[C@](N)(Cc1ccc(O)c(O)c1)C(=O)O`, the Potency result in assay [1] and in assay [3] was “inactive” in each case. Besides, in [2], the call was inactive. Further, the activation in assay [4] is -5.22% (inactive); in [5], 0.934% (inactive); in [6], -1.04% (inactive). In assay [7], the max response was -1.06% (inactive).

Turning to `OCCN(CCO)c1nc(N2CCCCC2)c2nc(N(CCO)CCO)nc(N3CCCCC3)c2n1`, the Potency result in assay [1] and in [3] was “inactive” each time. Also, in assay [8], the Potency was 18.3 µM (active).

As for `CN(Cc1cnc2nc(N)nc(N)c2n1)c1ccc(C(=O)N[C@@H](CCC(=O)O)C(=O)O)cc1`, in [1], the Potency entry was “inactive”. Moreover, the call in assay [2] was inactive. Besides, the Potency in assay [9] was 0.154 µM (active). Moreover, in assay [7], the max response is -3.74% (inactive).

On to `O=C(CCCN1CCC(O)(c2ccc(Cl)cc2)CC1)c1ccc(F)cc1`, for which the Potency entry in assay [1] was “inactive”. The activation is 0.976% (inactive) in assay [4] and -0.128% (inactive) in [6]. Further, the max response in assay [7] was -1.35% (inactive).

Turning to `Cc1ccc(-c2cc(C(F)(F)F)nn2-c2ccc(S(N)(=O)=O)cc2)cc1`, the call in [10] and in assay [17] was inactive. Also, the Potency in [11] was 43.2 µM (active); in [14], 54 µM (active); in assay [9], 66.8 µM (active); in assay [15], 42.2 µM (active); in [16], 42.2 µM (active). For the same compound, the viability (% of control) in assay [12] was found to be 57.7% [at 92.2 µM]. Also, the viability, percent of control in [13] amounted to 6.48% [at 92.2 µM]. Further, the activation in [5] is -1.1% (inactive); in assay [6], -1.91% (inactive). Also, the max response in assay [7] was 3.54% (inactive).

`NCCS(=O)(=O)O`: the Potency entry in [1], in [3], in assay [15] and in assay [16] was “inactive” throughout. For the same compound, the result in assay [2] and in [17] was inactive. Also, the activation was -1.87% (inactive) in assay [4] and -0.375% (inactive) in assay [6]. Moreover, in [7], the max response is 5.59% (inactive).

For `CN(C)C(=O)C(CCN1CCC(O)(c2ccc(Cl)cc2)CC1)(c1ccccc1)c1ccccc1`, the Potency result in [1] and in [3] was “inactive” throughout.

With `CC(C)NCC(O)c1ccc(O)c(O)c1` (centres undefined), the outcome in assay [2] and in [17] was inactive. Moreover, the Potency result in [3], in [15] and in assay [16] was “inactive” each time. In addition, the activation in assay [6] is 0.956% (inactive) and 0.375% (inactive). Also, the max response in assay [7] is -1.03% (inactive) and -0.0809% (inactive).

For `N[C@@H](Cc1c[nH]c2ccc(O)cc12)C(=O)O`, the Potency entry in [1], in assay [3] and in assay [16] was “inactive” throughout. The result in [2] was inactive. Further, in assay [5], the activation was 0.166% (inactive). For the same compound, in assay [7], the max response is -1.51% (inactive).

Regarding `CC(C)C(=O)Nc1ccc([N+](=O)[O-])c(C(F)(F)F)c1`, the Potency result in assay [1] and in assay [3] was “inactive” in each case. Also, the compound was called inactive in [2] and in assay [17]. Further, the activation in assay [6] was 3.62% (inactive) and 3.92% (inactive). Besides, the max response in [7] is -5.17% (inactive) and -3.96% (inactive).

On to `O=c1c(O)c(-c2ccc(O)c(O)c2)oc2cc(O)cc(O)c12`, for which the Potency entry in assay [1], in [3] and in [18] was “inactive” throughout. In addition, in assay [10], the result was inactive.
